{"source": "paper PMC4336329", "about": "(PLoS ONE, 2015)", "note": "Screen size: about 310,000 compounds; about 14,000 (4.5%) showed an effect of 50% or more. The effect is printed as a negative number. The list comes from a sample in which strong results are over-represented; it also holds similar structures and randomly drawn compounds.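 Further: peak tail current of the secondary pulse compared with the same well before compound.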", "data": [{"target": "human ether-à-go-go-related gene (hERG) potassium channel (human, UniProt Q12809)", "sequence (Q12809 whole entry, looked up)": "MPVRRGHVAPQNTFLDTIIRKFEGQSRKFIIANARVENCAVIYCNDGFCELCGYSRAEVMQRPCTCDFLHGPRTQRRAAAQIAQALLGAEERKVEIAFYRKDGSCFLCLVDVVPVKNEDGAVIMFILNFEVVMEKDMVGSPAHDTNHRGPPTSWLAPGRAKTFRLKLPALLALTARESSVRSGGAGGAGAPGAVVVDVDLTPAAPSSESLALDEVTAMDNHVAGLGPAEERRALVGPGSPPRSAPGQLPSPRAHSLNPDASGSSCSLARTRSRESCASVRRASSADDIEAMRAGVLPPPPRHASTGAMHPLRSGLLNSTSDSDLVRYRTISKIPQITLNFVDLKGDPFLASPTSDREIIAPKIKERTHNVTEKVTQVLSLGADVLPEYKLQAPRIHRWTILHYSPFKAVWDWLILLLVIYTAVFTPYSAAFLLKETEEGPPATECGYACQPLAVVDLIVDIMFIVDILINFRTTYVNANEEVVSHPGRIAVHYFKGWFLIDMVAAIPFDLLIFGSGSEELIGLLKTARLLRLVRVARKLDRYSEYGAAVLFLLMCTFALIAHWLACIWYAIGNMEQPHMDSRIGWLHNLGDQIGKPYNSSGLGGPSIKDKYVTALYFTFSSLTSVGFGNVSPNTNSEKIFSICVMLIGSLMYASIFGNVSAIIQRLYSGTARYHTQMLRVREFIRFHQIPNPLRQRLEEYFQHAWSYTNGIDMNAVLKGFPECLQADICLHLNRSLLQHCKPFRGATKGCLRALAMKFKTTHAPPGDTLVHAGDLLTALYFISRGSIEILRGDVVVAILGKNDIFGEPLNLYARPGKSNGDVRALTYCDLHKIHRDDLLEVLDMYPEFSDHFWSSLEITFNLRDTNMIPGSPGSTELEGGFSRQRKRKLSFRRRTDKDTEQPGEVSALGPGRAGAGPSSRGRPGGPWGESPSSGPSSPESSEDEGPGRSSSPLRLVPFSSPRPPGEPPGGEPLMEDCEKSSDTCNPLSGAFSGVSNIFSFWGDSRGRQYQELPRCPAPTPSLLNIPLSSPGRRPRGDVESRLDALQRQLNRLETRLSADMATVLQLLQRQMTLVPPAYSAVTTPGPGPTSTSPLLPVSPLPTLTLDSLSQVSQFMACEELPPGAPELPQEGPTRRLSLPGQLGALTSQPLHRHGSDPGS", "test": "primary screen, population patch clamp on CHO cells stably expressing hERG; higher = less effect of the substance", "units": {"hERG current change (%, negative = inhibition) at 10uM": "%"}, "values": [{"compound": "Cc1cccc(C)c1OCc1cc(C(=O)N2CCC(c3ccccc3)CC2)no1", "hERG current change (%, negative = inhibition) at 10uM": -1.95}, {"compound": "CCn1cnc2sc(C(=O)Oc3cccc(C)c3)c(C)c2c1=O", "hERG current change (%, negative = inhibition) at 10uM": 19.9}, {"compound": "CCCCNCCOc1ccccc1-c1ccccc1.O=C(O)C(=O)O", "hERG current change (%, negative = inhibition) at 10uM": -28.2}, {"compound": "CC(C)c1ccc(-c2c(C#N)c(N)nc(SCC(=O)N3CCCCCC3)c2C#N)cc1", "hERG current change (%, negative = inhibition) at 10uM": 8.56}, {"compound": "Cc1cc(C)nc(SCCC(=O)Nc2ccc(F)cc2)n1", "hERG current change (%, negative = inhibition) at 10uM": 7.84}, {"compound": "Cc1cc(C)cc(OCC(=O)O/N=C(\\N)c2ccccn2)c1", "hERG current change (%, negative = inhibition) at 10uM": -6.54}, {"compound": "CCCC(=O)Nc1cccc(-c2cn3ccsc3n2)c1", "hERG current change (%, negative = inhibition) at 10uM": -47.5}, {"compound": "O=C(NCCN1CCOCC1)c1cc(-c2cccs2)nc2ccccc12", "hERG current change (%, negative = inhibition) at 10uM": -13.1}, {"compound": "CN1C(=O)OC(C)(C)C1=O", "hERG current change (%, negative = inhibition) at 10uM": -2.78}, {"compound": "CCOC(=O)C1CCN(CC(=O)Nc2ccc(OC)c(Cl)c2)CC1", "hERG current change (%, negative = inhibition) at 10uM": -12.5}, {"compound": "O=C(CN(c1cccc([N+](=O)[O-])c1)S(=O)(=O)c1ccccc1)NCc1cccnc1", "hERG current change (%, negative = inhibition) at 10uM": -42.2}, {"compound": "CCOCCCNc1nc2nc3ccc(C)cn3c(=O)c2cc1C(=O)NCC1CCCO1", "note": "(stereo not shown)", "hERG current change (%, negative = inhibition) at 10uM": -77.7}, {"compound": "COC(=O)CN1CCN(C(c2ccccc2)c2ccccc2)CC1", "hERG current change (%, negative = inhibition) at 10uM": 5}, {"compound": "Cc1ccc(-n2ncc(C(=O)N3CCN(C(=O)c4ccco4)CC3)c2C2CCN(C(=O)OC(C)(C)C)CC2)cc1C", "hERG current change (%, negative = inhibition) at 10uM": 0.366}, {"compound": "COc1ccccc1C(=O)OCC(=O)Nc1ccc(Cl)cn1", "hERG current change (%, negative = inhibition) at 10uM": 10.1}, {"compound": "Cc1ccc2nc(N/N=C/c3ccco3)cc(C)c2c1", "hERG current change (%, negative = inhibition) at 10uM": -64.3}, {"compound": "Cc1cc(NC(=O)c2cc(CC(C)C)on2)n(-c2ccccc2)n1", "hERG current change (%, negative = inhibition) at 10uM": 9.57}, {"compound": "CCOC(=O)C1=C(CC)Nc2ccccc2N=C1NC(=O)c1oc2ccccc2c1C", "hERG current change (%, negative = inhibition) at 10uM": 12.6}, {"compound": "COc1cc(NC(=S)NCCC(c2ccccc2)c2ccccc2)cc(OC)c1", "hERG current change (%, negative = inhibition) at 10uM": 3.35}, {"compound": "COc1ccc(CN(C)C(=O)c2cccc(C(=O)N(C)Cc3ccc(OC)cc3)c2)cc1", "hERG current change (%, negative = inhibition) at 10uM": -65.6}, {"compound": "CCOC(=O)c1cc(C)sc1NC(=O)CN1CCN(C(=O)C2CCCO2)CC1", "note": "(stereo not shown)", "hERG current change (%, negative = inhibition) at 10uM": -31}, {"compound": "Cc1cc(C)n2nc(SCCOc3ccccc3F)nc2n1", "hERG current change (%, negative = inhibition) at 10uM": -22.7}, {"compound": "COc1ccc(-c2nc(C#N)c(N3CCC(C(N)=O)CC3)o2)cc1", "hERG current change (%, negative = inhibition) at 10uM": -15.6}, {"compound": "NC(=O)C(c1ccc(Sc2ccccc2)nn1)c1ccc(Cl)cc1Cl", "note": "(stereo not shown)", "hERG current change (%, negative = inhibition) at 10uM": -43.9}, {"compound": "COc1ccccc1N1CCN(CCCCN2C(=O)C3CCCCN3C2=O)CC1", "note": "(stereo not shown)", "hERG current change (%, negative = inhibition) at 10uM": -12.8}, {"compound": "COc1cccc(OCc2cc(C(=O)N3CCN(C4CCCCC4)C(=O)C3)no2)c1", "hERG current change (%, negative = inhibition) at 10uM": -3.09}, {"compound": "CCc1cc(C(c2ccccc2OC)N2CCOCC2)c(NC(=O)c2ccccc2)s1", "note": "(stereo not shown)", "hERG current change (%, negative = inhibition) at 10uM": 21.3}, {"compound": "O=C(c1cccnc1)N1CCN(c2c(Cl)cccc2[N+](=O)[O-])CC1", "hERG current change (%, negative = inhibition) at 10uM": -46}, {"compound": "C=CCOC(=O)C1=C(C)NC(C)=C(C(=O)OCC=C)C1c1ccc(C)o1", "hERG current change (%, negative = inhibition) at 10uM": -27.4}, {"compound": "Br.CC1CC(C)CN(CC(=O)c2ccc(OC(F)F)cc2)C1", "note": "(stereo not shown)", "hERG current change (%, negative = inhibition) at 10uM": -91.5}, {"compound": "Cc1cc(=O)c2ccc3ccccc3c2[nH]1", "hERG current change (%, negative = inhibition) at 10uM": 7.45}, {"compound": "COC(=O)CCSc1cc(NCCOC(C)=O)c([N+](=O)[O-])c2nonc12", "hERG current change (%, negative = inhibition) at 10uM": -25.6}, {"compound": "Cc1ccc(NC(=O)CCN2CCCCC2)cc1.Cl", "hERG current change (%, negative = inhibition) at 10uM": -0.243}, {"compound": "CC1(C)N=C(c2ccccc2)[C@@H]2C(c3ccc([N+](=O)[O-])cc3)N21", "note": "(stereo partly shown)", "hERG current change (%, negative = inhibition) at 10uM": -31.6}, {"compound": "COc1cccc(N=Nc2c(C)[nH]n(-c3ccccc3)c2=O)c1", "hERG current change (%, negative = inhibition) at 10uM": 10.1}, {"compound": "COc1ccc(OC)c(CN2CCC(C(=O)N3CCN(c4ccccc4F)CC3)CC2)c1.O=C(O)C(=O)O", "hERG current change (%, negative = inhibition) at 10uM": -65.3}, {"compound": "Cc1ccc(Cn2c(SCCN3CCCCC3)nc3c2c(=O)n(C)c(=O)n3C)cc1", "hERG current change (%, negative = inhibition) at 10uM": -75.4}, {"compound": "CCCN(CC(=O)Nc1ccccc1OC)C(=O)CCNC(=O)c1ccccc1OC", "hERG current change (%, negative = inhibition) at 10uM": -2.16}, {"compound": "CCOc1ccc(NS(=O)(=O)c2ccc(Cl)c(C(=O)N(C)Cc3cccnc3)c2)cc1", "hERG current change (%, negative = inhibition) at 10uM": -25.9}, {"compound": "Cc1cc(=O)oc(C)c1C(=O)N[C@@H]1CCCCNC1=O", "hERG current change (%, negative = inhibition) at 10uM": 7.72}, {"compound": "COC1CCN(Cc2cn(Cc3ccccc3)nc2-c2cc3ccccc3o2)CC1", "hERG current change (%, negative = inhibition) at 10uM": -71.9}, {"compound": "O=C1c2ccccc2C(=O)N1CCSc1nnc(-c2ccco2)n1Cc1ccccc1", "hERG current change (%, negative = inhibition) at 10uM": -72.8}, {"compound": "CN1CC(C(=O)c2ccc([N+](=O)[O-])cc2)C(c2ccc(Cl)cc2)C1", "note": "(stereo not shown)", "hERG current change (%, negative = inhibition) at 10uM": -75.6}, {"compound": "O=C(c1ccc(Cl)c(S(=O)(=O)N2CCCCCC2)c1)N1CCCC1", "hERG current change (%, negative = inhibition) at 10uM": -38.9}, {"compound": "COc1cc(OC)cc(C(=O)OCCCOC(=O)c2cc(OC)cc(OC)c2)c1", "hERG current change (%, negative = inhibition) at 10uM": 24.6}, {"compound": "Cn1c(CNC(=O)c2ccco2)nnc1SCC(=O)Nc1ccc(Br)cc1F", "hERG current change (%, negative = inhibition) at 10uM": -43.4}, {"compound": "C[C@H]1C=C(C(=O)N2CCN(Cc3ccc4c(c3)OCO4)CC2)O[C@@H](OCc2ccc(CO)cc2)C1", "hERG current change (%, negative = inhibition) at 10uM": -70.7}, {"compound": "Cc1cc(F)ccc1S(=O)(=O)N1CCCOC1CNC(=O)C(=O)NCc1ccc2c(c1)OCO2", "note": "(stereo not shown)", "hERG current change (%, negative = inhibition) at 10uM": -26.9}, {"compound": "O=C(NCC(c1ccco1)N1CCCC1)c1ccccc1F", "note": "(stereo not shown)", "hERG current change (%, negative = inhibition) at 10uM": 3.76}, {"compound": "CC1CCc2c(sc3nc(C4CC4)nc(N4CCN(C(=O)c5ccco5)CC4)c23)C1", "note": "(stereo not shown)", "hERG current change (%, negative = inhibition) at 10uM": -19.2}, {"compound": "O[C@@H]1C2CCCC1[C@]1(O)CCCCC1C2", "note": "(stereo partly shown)", "hERG current change (%, negative = inhibition) at 10uM": 8.35}, {"compound": "COC(=O)c1ccc(COC(=O)c2c(C)nn(Cc3ccccc3Cl)c2Cl)o1", "hERG current change (%, negative = inhibition) at 10uM": 10.9}, {"compound": "CC(=O)c1cn(CC(=O)NCc2cccnc2)c2ccccc12", "hERG current change (%, negative = inhibition) at 10uM": 3.67}, {"compound": "O=C(COC(=O)c1ccco1)NCc1cccs1", "hERG current change (%, negative = inhibition) at 10uM": 12.4}, {"compound": "CCCOc1ccc(C(O)(CCC)CCN2CCCCC2)cc1", "note": "(stereo not shown)", "hERG current change (%, negative = inhibition) at 10uM": -56.1}, {"compound": "CCOc1cc(/C=N/NC(=O)N/N=C/c2ccc(O)c(OCC)c2)ccc1O", "hERG current change (%, negative = inhibition) at 10uM": -10.1}, {"compound": "COc1ccc(OC)c(CN2CCCC(CO)C2)c1", "note": "(stereo not shown)", "hERG current change (%, negative = inhibition) at 10uM": 0.935}, {"compound": "CCN(CC)C(=O)Cn1cc(S(=O)(=O)CC(=O)Nc2ccc3c(c2)OCCO3)c2ccccc21", "hERG current change (%, negative = inhibition) at 10uM": -9.47}, {"compound": "CN1C(=O)NC(c2ccccc2Cl)C2=C1CC(C)(C)CC2=O", "note": "(stereo not shown)", "hERG current change (%, negative = inhibition) at 10uM": 5.71}, {"compound": "Cc1ccc2c(c1)C1CN(C)CCC1N2C(=O)c1cn(-c2ccccc2)nc1-c1ccccc1", "note": "(stereo not shown)", "hERG current change (%, negative = inhibition) at 10uM": -65.6}, {"compound": "CC(c1ccon1)N(C)C(=O)CCc1nnc(Cc2ccc(-c3ccccc3)cc2)o1", "note": "(stereo not shown)", "hERG current change (%, negative = inhibition) at 10uM": -21.7}, {"compound": "CSCC[C@H](NC(=O)Nc1cccc(C(F)(F)F)c1)C(=O)O", "hERG current change (%, negative = inhibition) at 10uM": -0.0702}, {"compound": "Cc1ccc2c(c1)nnc1nnc(SCC(=O)O)n12", "hERG current change (%, negative = inhibition) at 10uM": 3.45}, {"compound": "CSc1ncccc1C(=O)Nc1nccs1", "hERG current change (%, negative = inhibition) at 10uM": -22.8}]}]}
